# Assay outcomes: PubChem, National Center for Advancing Translational Sciences (NCATS)
# FMDV inh: High Throughput Screening for Foot and Mouth Disease Virus Antivirals | Potency, µM (highest dose often 57.9 µM), without a hit: top-dose activity change, negative = inhibition, most hits filed as inhibitors | FMDV antiviral cell-based qHTS | actives 1.2% (n = 410,000) | AID 1159524, 2015; calls by dose curve; tested in HEK293T cells; further: read-out not given here; potency means the concentration at half of the fitted maximal effect; nearly all actives have a fitted effect of over 45% in size
# HCV inhibitor: qHTS Assay for Inhibitors of Hepatitis C Virus (HCV); actives 3.4% (n = 340,000); Huh7.5.1 HCVcc-Cre infection, luciferase reporter, 44 h; Potency, µM (series often up to 41.8 µM), inactives show top-dose activity change, negative = inhibition, actives largely listed as inhibitors; further: potency means the concentration at half of the fitted maximal effect
#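 Compounds are dispensed onto cells plated 4 h earlier at 1,000 per well, with HCVcc-Cre virus (about 0.5 moi) added next. Following 44 h of culture, luminescent signal is measured for 15 sec after 15 min with substrate at room temperature.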
# Vaccinia mCherry: qHTS for Stage-Specific Inhibitors of Vaccinia Orthopoxvirus: mCherry Reporter Primary qHTS; Vaccinia virus mCherry reporter infection, fluorescence; AID 720579, 2013; actives 0.63% (n = 310,000); Potency, µM (highest dose often 36.5 µM), inactives show top-dose activity change, negative = inhibition, usual class: inhibitors; calls by dose curve; tested in A549 cells; further: potency means the concentration at half of the fitted maximal effect; nearly all actives have a fitted effect of over 35% in size
# Sm TGR block: qHTS Assay for the Inhibitors of Schistosoma Mansoni Peroxiredoxins; Schistosoma mansoni thioredoxin glutathione reductase (TGR), Q962Y6; actives 3% (n = 360,000); AID 485364, 2010; Potency, µM (series often up to 114 µM), without a hit: at the highest dose activity change, negative = inhibition, usual class: inhibitors; purified TGR, DTNB reduction, TNB absorbance 405 nm; further: potency means the concentration at half of the fitted maximal effect; nearly all actives have a fitted effect of over 60% in size
#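 First, TGR (20 nM dispensed) and NADPH were mixed with compound. Second, a 15 min room-temperature incubation followed. Third, further NADPH and then DTNB were added to start the reaction. Finally, TNB absorbance was monitored kinetically.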
# HCMV antiviral: qHTS Assay for inhibitors of the human cytomegalovirus (HCMV); HFF cells, HCMV-luciferase reporter, 72 h; hits give low values; activity change, negative = inhibition, % at 57.5 µM; actives 4.5% (n = 410,000); in the data active means activity change below about -60%; inconclusive means no clear call, values can overlap the other calls; inactive means above about -39%
#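 Steps: HFFs plated, 16 h 37C; compounds added; HCMV-luciferase added to MOI 1 PFU/cell; 72 h 37C; OneGlo reagent, 5 min room temperature; luminescence read, normalized to controls.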
# Vaccinia Venus: qHTS for Stage-Specific Inhibitors of Vaccinia Orthopoxvirus: Venus Reporter Primary qHTS | Vaccinia virus Venus reporter expression, fluorescence | actives 0.46% (n = 330,000) | Potency, µM (series often up to 36.5 µM), for the others: at the highest dose activity change, negative = inhibition, usual class: inhibitors; calls by dose curve; tested in A549 cells; further: potency means the concentration at half of the fitted maximal effect; nearly all actives have a fitted effect of over 30% in size
# * = called active by the depositor; i = inactive; ? = inconclusive; / = no result given; [ ] = remark or other dose. This is a sample that favours compounds with a hit; in the whole collection about 9.3% have one here. Unless noted, the call rests on the fitted dose curve; in most records, active means well fitted curve in the direction sought with a large enough effect; inconclusive means small, poorly fitted or top-dose-only effect, or another doubt; inactive means no such curve, though single readings can be large; an effect the other way counts as inactive or inconclusive. On the % scale 0 is the no-effect control and ±100 the full control effect.
SMILES,FMDV inh,HCV inhibitor,Vaccinia mCherry,Sm TGR block,HCMV antiviral,Vaccinia Venus
NC(=S)N/N=C/c1ccc(-c2ccc([N+](=O)[O-])cc2)o1,15%,?,/,28µM*,22,/
NS(=O)(=O)c1cccc(NC(=O)CSc2nn(-c3ccccc3)c(=S)s2)c1,?,?,?,-13%,-20,?
COc1ccc(N2CCN(C(=O)CCn3nnc4ccccc43)CC2)cc1,-12%,-1%,-10%,-27%,24,-6%
C/C(=N\Nc1ccc(S(N)(=O)=O)cc1[N+](=O)[O-])c1ccc2c(c1)OCO2,35µM*,?,-13%,/,?,?
Cc1cccc(CSC(=N)N)c1,0%,6%,i,-1%,-63*,-17%
COc1cc(/C=N/NC(=O)Cc2ccccc2)ccc1Oc1ccc([N+](=O)[O-])cc1[N+](=O)[O-],-11%,14µM*,/,1%,-62*,/
Cc1ccc(C(=O)O)cc1NC(=S)NC(=O)c1ccc(-c2ccccc2)cc1,12%,7%,i,?,44,-9%
O=C(O)C1(c2ccccc2)CCN(S(=O)(=O)c2ccc(Br)cc2)CC1,-14%,1%,-6%,89µM*,?,8%
Cc1nn(Cc2ccc(Cl)c(Cl)c2)c(C)c1NC(=O)c1sc2ccccc2c1Cl,32µM*,22µM*,?,4%,-18,-36%
Cn1c(NC(=O)c2ccccc2NC(=O)C(C)(C)C)nc2ccccc21,-17%,7.1µM*,?,-1%,-25,?
Cc1ccc(-n2cnc3c(sc4nc(N5CCOCC5)c5c(c43)CCCC5)c2=O)cc1,?,?,/,1%,-35,/
Cc1c(C(=O)NCc2ccccc2)oc2ccc(S(=O)(=O)N3CCCC3)cc12,?,3%,-6%,?,83,?
COc1cc(/C=N/Nc2ccccc2[N+](=O)[O-])cc(OC)c1O,4%,?,-18%,-4%,1,-8%
CC(C)Cc1cc(C(=O)N2CCCC(C(=O)c3cc(F)ccc3F)C2)n(C)n1 (stereo not given),-16%,?,5%[7.34 µM],5%,-28,17%[7.34 µM]
COc1cccc(CNC(=O)c2ccc3c(c2)c(C)c(C)n3Cc2ccccc2)c1OC,-5%,/,-12%,7%,?,-5%
O=[N+]([O-])c1cccn2cc(-c3ccc(Br)cc3)nc12,51%,?,?,-4%,-62*,-28%
CCN(CC)S(=O)(=O)c1ccc(NC(=O)Nc2cccc(C(F)(F)F)c2)cc1,?,11µM*,/,4%,-105*,/
COc1ccc(N(CC(=O)NCc2ccccc2OC)S(=O)(=O)c2ccccc2)cc1,-14%,20%,i,-2%,-17,-19%
COc1ccc(-n2cnc3sc(-c4ccccc4)cc3c2=O)cc1,/,?,-27%,11%,-87*,-24%
CCCN1C(C(=O)c2ccccc2)=C(OC(=O)COc2ccc(C)cc2)c2ccccc2S1(=O)=O,0%,/,?,10µM*,-91*,?
COc1ccc(C(C)=O)cc1CSc1nnc(-c2ccc(Cl)cc2)n1-c1ccccc1,-23%,7.9µM*,-24%,-20%,?,-15%
Cc1ccc(/C=C/c2onc(C)c2S(=O)(=O)N2CCC(C(=O)N3CCOc4ccccc43)CC2)cc1,-19%,/,-18%[7.34 µM],0%,24,-13%[7.34 µM]
Nc1ccc(C(=O)N/N=C/c2sc(N3CCOCC3)nc2-c2ccccc2)cc1,-6%,?,-13%,-11%,-3,-8%
NS(=O)(=O)c1ccc(NC(=S)NC(=O)c2ccc(Br)o2)cc1,26%,-16%,i,-6%,-28,-8%
CC(=O)N1CCc2cc(C(=O)CN3CCCN(Cc4ccc(F)cc4)C3)ccc21,/,/,/,45µM*,/,/
SMILES,FMDV inh,HCV inhibitor,Vaccinia mCherry,Sm TGR block,HCMV antiviral,Vaccinia Venus
COc1ccccc1NS(=O)(=O)c1ccc(C(=O)N2CCN(c3ccccn3)CC2)cc1,?,11µM*,?,/,12,-22%
CCCOc1ccc(C(=O)Nc2cccnc2)cc1,56%,-12%,/,0%,55,/
COc1cc(/C=C/C(=O)c2ccc(NS(=O)(=O)c3ccc(C)cc3)cc2)ccc1OC(F)F,?,35µM*,?,7%,-71*,?
CCc1noc(C)c1C(=O)Oc1ccc(N(C)S(=O)(=O)c2ccccc2)cc1,18µM*,?,-21%,-5%,-10,-15%
Cc1ccc(C)c2c1c1ccccc1n2C,56%,?,-7%,2%,4,2%
O=C(NS(=O)(=O)c1ccccc1)c1ccccc1F,-4%,-2%,-14%,-7%,-27,-10%
CC(C)c1ccc(NC(=S)N2CCCC2)cc1,55%,6%,-19%,-7%,66,-13%
CCOCCCNC(=O)c1cc(-c2cccnc2)nc2ccc(S(=O)(=O)N3CCC(C)CC3)cc12,3%,12%,/,9%,/,/
COc1cccc(-c2nc(SCC(=O)NCC3CCCO3)c(-c3ccc(C)cc3)[nH]2)c1 (stereo not given),-19%,/,-12%,-4%,-24,-9%
Cc1ccc(NC(=O)CSc2ncccn2)c([N+](=O)[O-])c1,38%,?,-4%,-5%,29,-9%
O=C(NC(=S)NCc1ccc(F)cc1)c1ccccc1,19%,-7%,-13%,18µM*,?,-8%
COc1cc2c(cc1NC(=O)C1CCCO1)oc1ccccc12 (stereo not given),52%,7.9µM*,-20%,-5%,43,-11%
NC(=O)c1cccc(-c2cnc(N)c(C(=O)c3cccnc3)n2)c1,-17%,?,6.3µM*,/,/,?
COc1ccc2oc(=O)c(/C(C)=N/Nc3ccccc3)cc2c1,-14%,-6%,/,45µM*,-15,/
CC1CN(C(=S)Nc2ccc(F)cc2F)CC(C)O1 (stereo not given),-1%,5%,/,-8%,16,/
O=C(NCc1ccc2c(c1)OCO2)C(=O)NCC1OCCCN1S(=O)(=O)c1ccccc1 (stereo not given),-16%,/,i,/,-28,-7%
Cc1cc(C)c(C(=O)O)c(Cl)n1,-11%,12%,i,40µM*,-21,-8%
O=C1c2ccccc2C(=O)N1c1cccc(-c2csc(Nc3ccc4c(c3)OCO4)n2)c1,/,-1%,/,50µM*,/,/
CN(c1ccccc1)S(=O)(=O)c1ccc(C(=O)NCC(c2ccco2)N2CCCCC2)cc1 (stereo not given),?,?,/,-4%,-63*,/
COc1ccc(OC)c(Nc2nc(-c3ccccc3O)nc3ccccc23)c1,-11%,?,-18%,/,-26,7%
